Records with an inconclusive call do not appear. Values without a mark were called inactive. The source made the active and inactive calls. The call rests on the fitted dose curve; in most records, active means well fitted activation curve with a large enough effect; inconclusive means small, poorly fitted or top-dose-only effect; inactive means no such curve, though single readings can be large or run the other way.

The nature of the assay: Confirmation Concentration-Response Assay for Enhancers of SMN2 Splice Variant Expression for Further Probe SAR. To be noted: HEK293 SMN2 exon7-luciferase splicing reporter, luminescence, 30-36 h; series mostly up to 46.1 µM; activity, positive = activation: at the top concentration. From the text: NIH Chemical Genomics Center [NCGC] NIH Molecular Libraries Probe Production centers Network [MLPCN] MLPCN Grant: R03 MH084179-01 Assay Submitter (PI): Elliot Androphy NCGC Assay Overview: Spinal muscular atrophy (SMA) is caused by insufficient levels of the survival motor neuron protein SMN. The SMN locus on chromosome 5q13 contains two inverted copies of SMN called SMN1 and SMN2 which are 99% identical at the amino acid level. SMN1 is a fully functional protein and SMN2 skips exon 7 90% of the time. Skipping of exon 7 produces non-functional protein product. 10% of the SMN2 protein includes exon 7 and is fully functional. In the SMA disease state, mutations in the SMN1 locus are the cause of the disease state. Because only 10% of SMN2 is of the fully functional form, it is not sufficient to overcome the deficiency produced by the loss of the SMN1 product. A therapy that either increase the amount of SMN2 product made or to increase the inclusion of exon 7 has been proposed for the treatment of SMA. We have designed an assay to identify small molecules that can increase the amount of functional SMN2 product by appending a luciferase reporter gene after the native SMN2 gene, such that inclusion of exon 7 in the expressed product places the luciferase sequence in frame, thus generating functional luciferase enzyme.
NCGC Assay Protocol Summary: This screen utilizes a luciferase reporter gene assay, combining the promoter with the major portion of the native SMN2 cDNA (exons 1 -7, intron 8 , exon 8 fused to luciferase) stably expressed in HEK293 cells. Compounds that increase luciferase signal presumably enhance expression of the functional SMN2 splice variant. Passaging media contained DMEM w/ glutamax (+phenol red) 10% FCS, 1x pen/strep, 200 ug/ml hygro, 1x sodium pyruvate. Assay media contained DMEM w/ glutamax (-phenol red) 10% FCS, 1x pen strep, 1x pyruvate Sequence, Parameter, Value, Description (1) Cells, 5 uL, 2000 cells/well, 1536 TC treated White solid bottom plate (2) Time, 10-12 hours, 37C 5% CO2 (3) Compound, 23 nl, MLSMR Library (4) Control Compound, 23 nL, Sodium butyrate st 4.5mM (final) conc (5) Time, 30-36 hours, 37C 5% CO2 (6) Reagent, 3 ul, One Glo (TM) from Promega (7) Time, 5-15 minutes, Room temp (8) Detector, Viewlux: luminescent read, 60 second integration, high speed 2x binning Keywords: Spinal muscular atrophy, SMA, SMN2, high throughput screening, MLSMR, MLPCN, NIH Roadmap, qHTS and NCGC
`CC(C)(C)c1ccc(-c2csc(N3CCC(C(N)=O)CC3)n2)cc1`: the Potency was 2740 nM (active). With `NC(=O)C1CCN(c2nccc(Cl)n2)CC1`, the “activity, positive = activation” value was 0%. For `CN(C)c1cccc(-c2cc(N3CCC(C(N)=O)CC3)ncn2)c1`, the Potency is 4870 nM (active). Still for that read-out and setting: in the case of `NC(=O)C1CCN(c2ncc(-c3ccc4c(c3)OCCO4)s2)CC1` it was 86.7 nM (active); in that of `NC(=O)C1CCN(c2ncc(-c3ccc(Br)cc3)s2)CC1`, 218 nM (active).

The record behind these values is PubChem BioAssay AID488832 (National Center for Advancing Translational Sciences (NCATS), 2010).
